PubChem BioAssay (NCI)
The panel holds about 83,000 compounds, 20% with a hit somewhere; the sample as a whole holds those more often.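 Treatment: one concentration, 48 hours, 96-well format. Scoring: percent growth, with anything below 10 considered active.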 Calls of active or inactive are those of the source.

Columns and labels:
Assay in all cases: NCI-60 one-dose screen, 48 h (100 = growth as untreated, 0 = no growth, -100 = all killed)
DU-145 prostate = details: 10 µM unless noted
K-562 leukemia = details: 10 µM unless noted
MALME-3M melanoma = details: 10 µM unless noted
MDA-MB-231 breast = details: 10 µM unless noted
RXF 393 renal = details: 10 µM unless noted
SF-268 CNS = details: 10 µM unless noted
SF-295 CNS = details: 10 µM unless noted
SF-539 CNS = details: 10 µM unless noted
UACC-257 melanoma = details: 10 µM
M14 melanoma = details: 10 µM unless noted
HCT-15 colon = details: 10 µM unless noted
HT29 colon = details: 10 µM unless noted
SNB-75 CNS = details: 10 µM unless noted
SNB-19 CNS = details: 10 µM unless noted
U251 CNS = details: 10 µM unless noted
PC-3 prostate = details: 10 µM unless noted
SK-MEL-5 melanoma = details: 10 µM unless noted
UACC-62 melanoma = details: 10 µM unless noted
LOX IMVI melanoma = details: 10 µM unless noted
SK-MEL-28 melanoma = details: 10 µM unless noted

Measured: growth

CC(C)=CCc1c2c(c(O)c3c1O[C@]14C(=C[C@@H]5C[C@H]1C(C)(C)O[C@@]4(C/C=C(/C)C(=O)O)C5=O)C3=O)CC(O)C(C)(C)O2 (stereo not given in full)
active: DU-145 prostate -78.2% | K-562 leukemia 5.83% | MALME-3M melanoma -38.5% | MDA-MB-231 breast 0.342% | RXF 393 renal -77.4% | SF-268 CNS -40.7% | SF-295 CNS -48.5% | SF-539 CNS -37.2% | UACC-257 melanoma -32.5% | M14 melanoma -24.8% | HCT-15 colon -41.6% | HT29 colon -8.66% | SNB-75 CNS -25.7% | U251 CNS -72.4% | PC-3 prostate 7.46% | SK-MEL-5 melanoma -96.6% | UACC-62 melanoma -26.1% | LOX IMVI melanoma -95.4% | SK-MEL-28 melanoma -13.7%
inactive: SNB-19 CNS 22.6%

CCN1C(=O)N(CC)C2SC(N/N=C/c3ccccc3F)=NC21 (stereo not given)
active: K-562 leukemia 9.76% | SF-539 CNS -16.7% | HT29 colon 0.675%
inactive: DU-145 prostate 16.6% | MALME-3M melanoma 71.1% | MDA-MB-231 breast 24.1% | RXF 393 renal 46.4% | SF-268 CNS 45.4% | SF-295 CNS 11.6% | UACC-257 melanoma 61% | M14 melanoma 17.2% | HCT-15 colon 16.2% | SNB-75 CNS 21.5% | SNB-19 CNS 24.6% | U251 CNS 16.4% | PC-3 prostate 29.8% | SK-MEL-5 melanoma 11.1% | UACC-62 melanoma 37.6% | LOX IMVI melanoma 15.6% | SK-MEL-28 melanoma 54.8%

COc1ccc(C2C(C#N)=C(N)Oc3c2sc2ccc(C)cc32)cc1 (stereo not given)
active: RXF 393 renal -7.62% | SF-295 CNS 9.1% | SNB-75 CNS -3.3% | SK-MEL-5 melanoma 2.75%
inactive: DU-145 prostate 36.3% | K-562 leukemia 18.2% | MALME-3M melanoma 50% | MDA-MB-231 breast 42.2% | SF-268 CNS 44.7% | SF-539 CNS 21% | UACC-257 melanoma 57.1% | M14 melanoma 20.9% | HCT-15 colon 19.2% | HT29 colon 25.3% | SNB-19 CNS 38.6% | U251 CNS 26.9% | PC-3 prostate 33.1% | UACC-62 melanoma 23.4% | LOX IMVI melanoma 38% | SK-MEL-28 melanoma 55.6%

C/C(=C(/c1ccc(O)cc1)c1ccc(OCCN(C)C)cc1)c1ccc(Cl)cc1
inactive: DU-145 prostate 65.2% | MDA-MB-231 breast 31.1% | RXF 393 renal 30.3% | SF-268 CNS 61.8% | SF-295 CNS 80.9% | SNB-75 CNS 63.8% | SNB-19 CNS 59.7% | U251 CNS 35.3% | PC-3 prostate 52.1% | SK-MEL-5 melanoma 42.9%
active: K-562 leukemia 0.0711% | MALME-3M melanoma -47.9% | SF-539 CNS -18.4% | UACC-257 melanoma -66.6% | M14 melanoma -70.7% | HCT-15 colon -26.8% | HT29 colon -51.3% | UACC-62 melanoma -27.3% | LOX IMVI melanoma -22.2% | SK-MEL-28 melanoma -74.1%

COc1ccc(/C=C/C(=O)c2nnn(-c3ccc(C(=O)O)cc3)c2C)cc1OC
inactive: DU-145 prostate 104% | K-562 leukemia 80.8% | MALME-3M melanoma 95.8% | MDA-MB-231 breast 96.7% | RXF 393 renal 112% | SF-268 CNS 99.4% | SF-295 CNS 103% | SF-539 CNS 91.7% | UACC-257 melanoma 97% | M14 melanoma 92.6% | HCT-15 colon 89.6% | HT29 colon 102% | SNB-75 CNS 99.1% | SNB-19 CNS 96.3% | U251 CNS 93.8% | PC-3 prostate 97.7% | SK-MEL-5 melanoma 103% | UACC-62 melanoma 90.3% | LOX IMVI melanoma 76.2% | SK-MEL-28 melanoma 107%

CC(=O)Nc1cccc(-n2cnc3cc(-c4ccc(O)cc4)ccc32)c1
active: K-562 leukemia 8.67% | RXF 393 renal -6.91% | SF-539 CNS -5.03% | SNB-75 CNS -31.7%
inactive: DU-145 prostate 27.9% | MALME-3M melanoma 73.7% | MDA-MB-231 breast 61.1% | SF-268 CNS 46.2% | SF-295 CNS 17.1% | UACC-257 melanoma 79.6% | M14 melanoma 53.2% | HCT-15 colon 24.8% | HT29 colon 28.2% | SNB-19 CNS 33.4% | U251 CNS 23.1% | PC-3 prostate 35.7% | SK-MEL-5 melanoma 28.3% | UACC-62 melanoma 36.5% | LOX IMVI melanoma 36.6% | SK-MEL-28 melanoma 78%

c1ccc(-c2n(Cc3ccc4ccccc4c3)c3c4ccccc4c4ccccc4c3[n+]2Cc2ccc3ccccc3c2)cc1
active: DU-145 prostate -94.4% | K-562 leukemia -45% | MALME-3M melanoma -81.4% | MDA-MB-231 breast -79% | RXF 393 renal -83.2% | SF-268 CNS -63.6% | SF-295 CNS -87.1% | SF-539 CNS -81.8% | UACC-257 melanoma -38.2% | M14 melanoma -64.6% | HCT-15 colon -76.7% | HT29 colon -67.2% | SNB-75 CNS -54.3% | SNB-19 CNS -88.5% | U251 CNS -78.7% | PC-3 prostate -78.6% | SK-MEL-5 melanoma -98.5% | UACC-62 melanoma -87.6% | LOX IMVI melanoma -86.2% | SK-MEL-28 melanoma -87.3%

CCOC(=O)C1=C(C)Nc2nnc(Nc3ccccc3)n2C1c1ccccc1 (stereo not given)
active: SF-539 CNS -3.55%
inactive: DU-145 prostate 81.6% | K-562 leukemia 57% | MALME-3M melanoma 75.3% | MDA-MB-231 breast 65.7% | RXF 393 renal 80% | SF-268 CNS 81.9% | SF-295 CNS 96.6% | UACC-257 melanoma 97% | M14 melanoma 100% | HCT-15 colon 58.1% | HT29 colon 79.4% | SNB-75 CNS 70.5% | SNB-19 CNS 81.6% | U251 CNS 45.4% | PC-3 prostate 73.5% | SK-MEL-5 melanoma 89.9% | UACC-62 melanoma 75.3% | LOX IMVI melanoma 59.2% | SK-MEL-28 melanoma 89.9%

COc1ccc(/C=C/C(=O)c2nnn(-c3ccc(Br)cc3)c2C)cc1OC
inactive: DU-145 prostate 73.5% | K-562 leukemia 19.2% | MALME-3M melanoma 83% | MDA-MB-231 breast 83.3% | RXF 393 renal 80.3% | SF-268 CNS 89.4% | SF-295 CNS 80.2% | SF-539 CNS 83.7% | UACC-257 melanoma 85.3% | M14 melanoma 60.4% | HCT-15 colon 60.7% | HT29 colon 62.2% | SNB-75 CNS 81.6% | SNB-19 CNS 78.9% | U251 CNS 86.8% | PC-3 prostate 75.3% | SK-MEL-5 melanoma 63.9% | UACC-62 melanoma 62% | LOX IMVI melanoma 43.5% | SK-MEL-28 melanoma 96.5%

O=C1Nc2ccc(Cl)cc2/C1=C/c1ccc(OCc2ccc(F)cc2)cc1
inactive: DU-145 prostate 95.9% | K-562 leukemia 78.4% | MALME-3M melanoma 102% | MDA-MB-231 breast 95.2% | RXF 393 renal 95.5% | SF-268 CNS 92.7% | SF-295 CNS 99% | SF-539 CNS 96% | UACC-257 melanoma 96.6% | M14 melanoma 98.1% | HCT-15 colon 87.8% | HT29 colon 99.4% | SNB-75 CNS 89.7% | SNB-19 CNS 99.1% | U251 CNS 95.4% | PC-3 prostate 93.6% | SK-MEL-5 melanoma 105% | UACC-62 melanoma 90.8% | LOX IMVI melanoma 92.8% | SK-MEL-28 melanoma 96.3%

C#C[C@]1(O)CC[C@H]2[C@@H]3CC=C4c5sc(-c6ccc(OC)cc6)nc5CC[C@]4(C)[C@H]3CC[C@@]21C
active: RXF 393 renal -46.3% | SF-295 CNS -36.6% | SK-MEL-28 melanoma 4.22%
inactive: DU-145 prostate 76.9% | K-562 leukemia 14.5% | MALME-3M melanoma 51% | MDA-MB-231 breast 72.3% | SF-268 CNS 58.9% | SF-539 CNS 18.1% | UACC-257 melanoma 30.3% | M14 melanoma 36.4% | HCT-15 colon 46.9% | HT29 colon 46.6% | SNB-75 CNS 22.9% | SNB-19 CNS 63.6% | U251 CNS 42.7% | PC-3 prostate 28.2% | SK-MEL-5 melanoma 85.1% | UACC-62 melanoma 33.2% | LOX IMVI melanoma 45%

NC(N)=NS(=O)(=O)c1ccc(N=NC2C(=O)NN(c3ccccc3)C2=O)cc1 (stereo not given)
inactive: DU-145 prostate 104% | K-562 leukemia 107% | MALME-3M melanoma 101% | MDA-MB-231 breast 94.9% | RXF 393 renal 106% | SF-268 CNS 102% | SF-295 CNS 104% | SF-539 CNS 94.8% | UACC-257 melanoma 120% | M14 melanoma 99.5% | HCT-15 colon 101% | HT29 colon 112% | SNB-75 CNS 84.1% | SNB-19 CNS 98.9% | U251 CNS 103% | PC-3 prostate 95.2% | SK-MEL-5 melanoma 98.9% | UACC-62 melanoma 96.1% | LOX IMVI melanoma 96.6% | SK-MEL-28 melanoma 111%

CCN1C(=O)N(CC)C2SC(N/N=C/c3ccc(OC)cc3)=NC21 (stereo not given)
active: SF-295 CNS 8.27% | SF-539 CNS -8.3% | M14 melanoma 3.93% | SK-MEL-5 melanoma -0.548% | LOX IMVI melanoma 3.58%
inactive: DU-145 prostate 11.2% | K-562 leukemia 15.7% | MALME-3M melanoma 45.8% | MDA-MB-231 breast 23.4% | RXF 393 renal 19.6% | SF-268 CNS 49.7% | UACC-257 melanoma 80.4% | HCT-15 colon 12% | HT29 colon 15.1% | SNB-75 CNS 27.3% | SNB-19 CNS 23% | U251 CNS 24.5% | PC-3 prostate 28.9% | UACC-62 melanoma 38.4% | SK-MEL-28 melanoma 60.2%

CN(C)c1ccc(/C=N/Nc2nc(N/N=C/c3ccc(N(C)C)cc3)nc(N3CCOCC3)n2)cc1
inactive: DU-145 prostate 92.7% | MALME-3M melanoma 114% | MDA-MB-231 breast 99.5% | RXF 393 renal 93.1% | SF-268 CNS 97.8% | SF-295 CNS 13.8% | SF-539 CNS 96.7% | UACC-257 melanoma 103% | M14 melanoma 103% | HCT-15 colon 22.4% | HT29 colon 102% | SNB-75 CNS 87.4% | SNB-19 CNS 91.3% | U251 CNS 44.3% | PC-3 prostate 87.7% | SK-MEL-5 melanoma 100% | UACC-62 melanoma 97.8% | LOX IMVI melanoma 87.7% | SK-MEL-28 melanoma 106%
active: K-562 leukemia 6.35%

O=C(Nc1cccc(-c2nc(-c3ccc(NC(=O)c4cccnc4)cc3Cl)no2)c1)Nc1ccc(NC(=O)C2CC2)c(C(F)(F)F)c1
active: DU-145 prostate -26.1% | K-562 leukemia 1.44% | MALME-3M melanoma -78.6% | MDA-MB-231 breast -59.5% | RXF 393 renal -82% | SF-268 CNS -23.2% | SF-295 CNS -81.1% | SF-539 CNS -86.9% | UACC-257 melanoma -45.5% | M14 melanoma -53.3% | HCT-15 colon 9.01% | HT29 colon -26.8% | SNB-75 CNS -73.7% | SNB-19 CNS -0.276% | U251 CNS -48% | PC-3 prostate -65.8% | SK-MEL-5 melanoma -92.9% | UACC-62 melanoma -81.9% | LOX IMVI melanoma -93.3% | SK-MEL-28 melanoma -83.7%
